Reference: the supplement of paper PMC10849652
About 8,800 targets were measured; listed, in parts, are those with a hit and a random draw of the rest. About 0.5% of all pairs of compound and target were hits.

Experiments:
Assay in all cases: log2 fold change, soluble protein after heating vs DMSO (PISA); higher = thermal stabilisation; K562 lysate, 10 uM; active = over 0.2 and 3.5 SD of the protein, either way, in both replicates (recomputed)
lapatinib = compound: CS(=O)(=O)CCNCc1ccc(-c2ccc3ncnc(Nc4ccc(OCc5cccc(F)c5)c(Cl)c4)c3c2)o1 [lapatinib]
Outline: (§1)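 K562 pellets were dounce-homogenised in PBS pH 7.4 containing 1 mM MgCl2, and the crude extract, at 1 mg/mL protein, was exposed to 10 μM compound for 30 min. Aliquots were heated for 3 min across 48°C-58°C, pooled, brought to 0.5% NP-40 at 4°C and spun at 21,000xg for 90 min, with the supernatant taken as soluble protein. TMTpro 16plex LC-MS/MS with equalised channel sums quantified that protein. Values are log-two fold changes in thermal stability relative to solvent controls, taken from duplicates.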

pictilisib = compound: CS(=O)(=O)N1CCN(Cc2cc3nc(-c4cccc5[nH]ncc45)nc(N4CCOCC4)c3s2)CC1 [pictilisib]
Outline: as §1

crizotinib = compound: C[C@@H](Oc1cc(-c2cnn(C3CCNCC3)c2)cnc1N)c1c(Cl)ccc(F)c1Cl [crizotinib]
Outline: as §1

[1] = compound: C[C@H](C1=CC=C(C=C1)C(=O)NC2=C3C=CNC3=NC=C2)N
Outline: as §1

duvelisib = compound: C[C@H](Nc1ncnc2nc[nH]c12)c1cc2cccc(Cl)c2c(=O)n1-c1ccccc1 [duvelisib]
Outline: as §1

gandotinib = compound: Cc1cc(Nc2cc(CN3CCOCC3)c3nc(C)c(Cc4ccc(Cl)cc4F)n3n2)n[nH]1 [gandotinib]
Outline: as §1

tozasertib = compound: Cc1cc(Nc2cc(N3CCN(C)CC3)nc(Sc3ccc(NC(=O)C4CC4)cc3)n2)n[nH]1 [tozasertib]
Outline: as §1

doramapimod = compound: Cc1ccc(-n2nc(C(C)(C)C)cc2NC(=O)Nc2ccc(OCCN3CCOCC3)c3ccccc23)cc1 [doramapimod]
Outline: as §1

bafetinib = compound: Cc1ccc(NC(=O)c2ccc(CN3CC[C@H](N(C)C)C3)c(C(F)(F)F)c2)cc1Nc1nccc(-c2cncnc2)n1 [bafetinib]
Outline: as §1

[2] = compound: Cc1cccc(CC(=O)N2CCc3c2ccc(-c2cn(C)c4ncnc(N)c24)c3F)n1
Outline: as §1

Measured: log2 fold change

GON4L (UniProt Q3T8J9)
Chain of UniProt Q3T8J9 (Q3T8J9 whole entry, looked up): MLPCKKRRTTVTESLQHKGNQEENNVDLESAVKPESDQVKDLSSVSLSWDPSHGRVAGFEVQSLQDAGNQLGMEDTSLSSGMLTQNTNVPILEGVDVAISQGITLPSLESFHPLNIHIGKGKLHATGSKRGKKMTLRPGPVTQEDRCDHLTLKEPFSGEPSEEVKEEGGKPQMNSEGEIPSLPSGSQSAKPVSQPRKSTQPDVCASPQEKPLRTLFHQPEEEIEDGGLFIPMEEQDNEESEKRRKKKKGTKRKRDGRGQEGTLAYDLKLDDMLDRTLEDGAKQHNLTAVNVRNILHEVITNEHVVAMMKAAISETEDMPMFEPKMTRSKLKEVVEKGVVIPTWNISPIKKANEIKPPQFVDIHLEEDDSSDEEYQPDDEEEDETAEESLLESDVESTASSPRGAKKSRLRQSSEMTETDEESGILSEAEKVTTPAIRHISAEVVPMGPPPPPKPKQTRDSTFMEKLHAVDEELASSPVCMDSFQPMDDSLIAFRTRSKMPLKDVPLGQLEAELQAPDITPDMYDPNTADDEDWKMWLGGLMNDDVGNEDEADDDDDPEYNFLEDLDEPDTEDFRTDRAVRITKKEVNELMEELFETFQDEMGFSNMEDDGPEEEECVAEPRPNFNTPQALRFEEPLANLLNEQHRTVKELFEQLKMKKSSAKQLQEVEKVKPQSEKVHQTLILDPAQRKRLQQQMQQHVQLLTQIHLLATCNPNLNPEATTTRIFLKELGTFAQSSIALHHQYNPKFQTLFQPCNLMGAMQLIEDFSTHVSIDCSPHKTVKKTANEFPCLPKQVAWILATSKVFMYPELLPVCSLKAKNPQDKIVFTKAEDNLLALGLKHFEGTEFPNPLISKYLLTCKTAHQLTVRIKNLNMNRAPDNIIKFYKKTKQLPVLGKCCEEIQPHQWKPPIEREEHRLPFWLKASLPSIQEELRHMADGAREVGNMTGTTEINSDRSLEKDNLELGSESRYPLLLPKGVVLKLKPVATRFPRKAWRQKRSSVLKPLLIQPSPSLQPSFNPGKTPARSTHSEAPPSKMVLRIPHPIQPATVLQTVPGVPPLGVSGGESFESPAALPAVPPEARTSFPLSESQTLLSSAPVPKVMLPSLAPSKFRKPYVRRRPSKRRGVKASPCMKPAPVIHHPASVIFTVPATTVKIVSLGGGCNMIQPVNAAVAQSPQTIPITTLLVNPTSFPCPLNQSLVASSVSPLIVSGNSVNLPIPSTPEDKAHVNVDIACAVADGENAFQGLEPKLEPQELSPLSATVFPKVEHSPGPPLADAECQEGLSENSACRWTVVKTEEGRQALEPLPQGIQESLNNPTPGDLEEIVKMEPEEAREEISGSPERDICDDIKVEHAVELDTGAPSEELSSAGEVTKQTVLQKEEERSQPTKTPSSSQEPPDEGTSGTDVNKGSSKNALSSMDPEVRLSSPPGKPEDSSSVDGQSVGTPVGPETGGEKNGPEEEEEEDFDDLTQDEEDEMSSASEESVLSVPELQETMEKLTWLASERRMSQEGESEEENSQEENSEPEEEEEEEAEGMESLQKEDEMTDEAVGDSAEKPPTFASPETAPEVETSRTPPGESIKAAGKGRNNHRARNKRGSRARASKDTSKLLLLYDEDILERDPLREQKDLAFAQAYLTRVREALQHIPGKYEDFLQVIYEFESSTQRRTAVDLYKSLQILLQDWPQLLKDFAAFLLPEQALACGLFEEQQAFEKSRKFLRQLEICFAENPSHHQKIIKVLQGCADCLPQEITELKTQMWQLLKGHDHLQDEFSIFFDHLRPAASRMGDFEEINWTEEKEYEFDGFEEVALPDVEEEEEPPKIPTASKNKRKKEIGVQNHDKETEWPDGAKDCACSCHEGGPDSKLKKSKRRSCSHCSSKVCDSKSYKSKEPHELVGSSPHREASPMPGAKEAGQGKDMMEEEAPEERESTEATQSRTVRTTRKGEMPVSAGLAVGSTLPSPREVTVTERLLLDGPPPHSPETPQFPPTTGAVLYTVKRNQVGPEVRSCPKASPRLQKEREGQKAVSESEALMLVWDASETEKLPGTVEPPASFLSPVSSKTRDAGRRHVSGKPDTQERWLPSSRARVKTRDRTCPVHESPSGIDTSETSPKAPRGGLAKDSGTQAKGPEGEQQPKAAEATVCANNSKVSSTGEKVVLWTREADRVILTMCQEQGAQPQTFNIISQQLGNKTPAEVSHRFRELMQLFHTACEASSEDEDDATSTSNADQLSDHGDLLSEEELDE
inactive: lapatinib 0.006 | pictilisib -0.04 | crizotinib -0.05 | [1] -0.066 | duvelisib -0.045 | gandotinib 0.391 | tozasertib -0.054 | doramapimod -0.011 | bafetinib -0.07 | [2] 0.01

GTPBP2 (UniProt Q9BX10)
inactive: lapatinib 0.064 | pictilisib -0.056 | crizotinib -0.052 | [1] 0.021 | duvelisib 0.043 | gandotinib -0.098 | tozasertib -0.048 | doramapimod 0.027 | bafetinib -0.038 | [2] 0.009

INTS7 (UniProt Q9NVH2)
inactive: lapatinib 0.01 | pictilisib -0.032 | crizotinib -0.07 | [1] -0.096 | duvelisib 0.01 | gandotinib -0.077 | tozasertib -0.01 | doramapimod 0.4 | bafetinib 0.141 | [2] 0.012

KDM6A (UniProt O15550)
inactive: lapatinib 0.033 | pictilisib 0.046 | crizotinib 0.003 | [1] -0.028 | duvelisib 0.032 | gandotinib 0.009 | tozasertib 0.01 | doramapimod 0.022 | bafetinib 0.002 | [2] 0.013

HECTD4 (UniProt J3KPF0)
inactive: lapatinib -0.024 | pictilisib -0.043 | crizotinib -0.127 | [1] -0.005 | duvelisib -0.004 | gandotinib -0.024 | tozasertib 0.01 | doramapimod -0.002 | bafetinib -0.083 | [2] 0.101

HNRNPUL2 (UniProt Q1KMD3)
Chain of UniProt Q1KMD3 (Q1KMD3 whole entry, looked up): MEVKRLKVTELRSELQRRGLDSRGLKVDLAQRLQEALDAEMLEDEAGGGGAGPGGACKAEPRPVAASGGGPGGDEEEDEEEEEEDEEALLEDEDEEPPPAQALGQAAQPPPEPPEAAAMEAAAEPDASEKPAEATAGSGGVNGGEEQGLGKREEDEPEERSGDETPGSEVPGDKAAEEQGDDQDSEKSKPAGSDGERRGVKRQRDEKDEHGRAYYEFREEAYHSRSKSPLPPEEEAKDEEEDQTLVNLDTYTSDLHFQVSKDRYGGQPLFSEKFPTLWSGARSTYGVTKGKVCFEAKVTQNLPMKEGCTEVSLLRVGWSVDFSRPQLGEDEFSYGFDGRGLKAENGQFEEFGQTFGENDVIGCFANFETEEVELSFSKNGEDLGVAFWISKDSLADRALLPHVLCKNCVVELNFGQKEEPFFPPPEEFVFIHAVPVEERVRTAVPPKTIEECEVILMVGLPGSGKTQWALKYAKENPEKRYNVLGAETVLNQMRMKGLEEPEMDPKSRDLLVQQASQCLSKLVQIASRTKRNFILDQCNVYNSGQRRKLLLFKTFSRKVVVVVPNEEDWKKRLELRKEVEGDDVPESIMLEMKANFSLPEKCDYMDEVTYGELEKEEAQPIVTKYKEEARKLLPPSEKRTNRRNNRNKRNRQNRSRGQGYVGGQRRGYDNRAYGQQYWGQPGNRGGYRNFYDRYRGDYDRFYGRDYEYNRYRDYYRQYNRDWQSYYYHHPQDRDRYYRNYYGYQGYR
inactive: lapatinib -0.037 | pictilisib -0.028 | crizotinib -0.033 | [1] -0.002 | duvelisib 0.012 | gandotinib -0.005 | tozasertib 0.009 | doramapimod -0.008 | bafetinib -0.009 | [2] 0.043

HDAC1 (UniProt Q13547)
inactive: lapatinib 0.004 | pictilisib 0.01 | crizotinib -0.014 | [1] -0.04 | duvelisib -0.029 | gandotinib -0.004 | tozasertib -0.015 | doramapimod 0.006 | bafetinib 0.036 | [2] 0.036

HDLBP, A0A024R4E5
inactive: lapatinib 0.005 | pictilisib -0.017 | crizotinib -0.028 | [1] 0.002 | duvelisib -0.003 | gandotinib -0.03 | tozasertib 0.006 | doramapimod 0.018 | bafetinib -0.049 | [2] 0.013

GRB10 (UniProt Q13322)
inactive: lapatinib -0.029 | pictilisib -0.034 | crizotinib -0.028 | [1] -0.125 | duvelisib 0.029 | gandotinib 0.016 | tozasertib -0.06 | doramapimod 0.021 | bafetinib -0.049 | [2] 0.099

HMGCL (UniProt P35914)
inactive: lapatinib -0.005 | pictilisib -0.029 | crizotinib 0.012 | [1] 0.033 | duvelisib 0.002 | gandotinib -0.029 | tozasertib 0.026 | doramapimod 0.008 | bafetinib -0.016 | [2] -0.031

INTS1 (UniProt Q8N201)
inactive: lapatinib -0.051 | pictilisib -0.011 | crizotinib -0.067 | [1] 0.05 | duvelisib -0.04 | gandotinib -0.136 | tozasertib 0.007 | doramapimod -0.001 | bafetinib -0.164 | [2] 0.031

HDHD5 (UniProt Q9BXW7)
Chain of UniProt Q9BXW7 (Q9BXW7 whole entry, looked up): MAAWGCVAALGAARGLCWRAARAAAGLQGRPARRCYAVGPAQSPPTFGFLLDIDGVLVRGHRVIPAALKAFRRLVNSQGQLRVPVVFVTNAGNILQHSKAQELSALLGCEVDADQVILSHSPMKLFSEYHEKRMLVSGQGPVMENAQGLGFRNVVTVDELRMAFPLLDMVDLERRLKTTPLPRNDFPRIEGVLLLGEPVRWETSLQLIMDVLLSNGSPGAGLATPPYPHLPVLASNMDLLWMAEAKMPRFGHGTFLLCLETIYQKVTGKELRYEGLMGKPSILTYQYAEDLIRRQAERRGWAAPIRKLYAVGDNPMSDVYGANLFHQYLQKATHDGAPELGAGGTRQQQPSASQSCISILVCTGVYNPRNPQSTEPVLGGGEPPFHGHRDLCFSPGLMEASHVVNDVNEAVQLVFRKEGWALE
inactive: lapatinib 0.011 | pictilisib 0.012 | crizotinib -0.017 | [1] -0.147 | duvelisib 0.058 | gandotinib -0.005 | tozasertib 0.059 | doramapimod 0.131 | bafetinib 0.033 | [2] 0.116

ILKAP (UniProt Q9H0C8)
inactive: lapatinib 0.04 | pictilisib 0.049 | crizotinib 0.026 | [1] 0.022 | duvelisib 0.007 | gandotinib -0.052 | tozasertib 0.031 | doramapimod 0.029 | bafetinib 0.001 | [2] -0.021

KHDRBS1 (UniProt Q07666)
inactive: lapatinib -0.035 | pictilisib 0.024 | crizotinib 0.025 | [1] 0.046 | duvelisib 0.005 | gandotinib -0.08 | tozasertib 0.008 | doramapimod -0.017 | bafetinib 0.039 | [2] -0.031

INPP4A (UniProt Q96PE3)
inactive: lapatinib -0.028 | pictilisib -0.116 | crizotinib -0.024 | [1] -0.086 | duvelisib 0.025 | gandotinib 0.003 | tozasertib 0.065 | doramapimod 0.014 | bafetinib 0.132 | [2] 0.128

GSTCD (UniProt Q8NEC7)
inactive: lapatinib -0.006 | pictilisib -0.015 | crizotinib -0.037 | [1] -0.058 | duvelisib 0.09 | gandotinib 0.036 | tozasertib -0.037 | doramapimod 0 | bafetinib -0.053 | [2] 0.01

HNRNPL (UniProt P14866)
inactive: lapatinib 0.005 | pictilisib -0.02 | crizotinib -0.042 | [1] 0.018 | duvelisib 0.03 | gandotinib -0.081 | tozasertib -0.011 | doramapimod -0.018 | bafetinib 0.004 | [2] -0.016

HARS (UniProt P12081)
Chain of UniProt P12081 (P12081 whole entry, looked up): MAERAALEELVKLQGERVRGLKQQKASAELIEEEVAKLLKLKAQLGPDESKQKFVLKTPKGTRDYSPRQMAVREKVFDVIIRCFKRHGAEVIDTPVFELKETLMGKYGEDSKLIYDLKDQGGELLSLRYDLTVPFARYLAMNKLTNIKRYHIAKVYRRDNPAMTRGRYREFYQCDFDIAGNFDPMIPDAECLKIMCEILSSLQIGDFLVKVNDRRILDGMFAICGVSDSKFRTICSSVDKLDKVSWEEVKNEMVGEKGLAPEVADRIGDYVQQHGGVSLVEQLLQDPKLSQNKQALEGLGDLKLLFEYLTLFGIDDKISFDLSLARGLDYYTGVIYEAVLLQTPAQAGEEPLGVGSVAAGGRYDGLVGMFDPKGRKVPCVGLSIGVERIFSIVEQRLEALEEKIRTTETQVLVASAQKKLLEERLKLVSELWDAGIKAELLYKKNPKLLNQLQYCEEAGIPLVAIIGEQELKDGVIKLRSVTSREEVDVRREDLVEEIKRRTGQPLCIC
inactive: lapatinib 0.008 | pictilisib 0.01 | crizotinib -0.009 | [1] 0.028 | duvelisib 0.014 | gandotinib -0.052 | tozasertib 0.006 | doramapimod 0.003 | bafetinib 0.015 | [2] -0.01

GTF3C5 isoform 3 (UniProt Q9Y5Q8)
inactive: lapatinib -0.009 | pictilisib -0.01 | crizotinib -0.047 | [1] -0.014 | duvelisib -0.02 | gandotinib -0.002 | tozasertib -0.012 | doramapimod 0.063 | bafetinib -0.047 | [2] 0.02

GPX4 (UniProt P36969)
Chain of UniProt P36969 (P36969 whole entry, looked up): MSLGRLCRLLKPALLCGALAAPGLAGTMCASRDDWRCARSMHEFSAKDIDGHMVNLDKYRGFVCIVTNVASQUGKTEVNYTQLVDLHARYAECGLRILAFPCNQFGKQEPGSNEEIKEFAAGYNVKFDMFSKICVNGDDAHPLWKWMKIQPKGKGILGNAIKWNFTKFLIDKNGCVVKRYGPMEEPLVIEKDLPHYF
inactive: lapatinib -0.037 | pictilisib -0.03 | crizotinib -0.01 | [1] 0.041 | duvelisib -0.008 | gandotinib -0.065 | tozasertib 0 | doramapimod -0.001 | bafetinib -0.033 | [2] -0.051

INPPL1 (UniProt O15357)
inactive: lapatinib 0.023 | pictilisib 0.006 | crizotinib -0.047 | [1] -0.05 | duvelisib -0.004 | gandotinib -0.065 | tozasertib 0.029 | doramapimod 0.01 | bafetinib -0.05 | [2] 0.03

GOLGA6B (UniProt A6NDN3)
Chain of UniProt A6NDN3 (A6NDN3 whole entry, looked up): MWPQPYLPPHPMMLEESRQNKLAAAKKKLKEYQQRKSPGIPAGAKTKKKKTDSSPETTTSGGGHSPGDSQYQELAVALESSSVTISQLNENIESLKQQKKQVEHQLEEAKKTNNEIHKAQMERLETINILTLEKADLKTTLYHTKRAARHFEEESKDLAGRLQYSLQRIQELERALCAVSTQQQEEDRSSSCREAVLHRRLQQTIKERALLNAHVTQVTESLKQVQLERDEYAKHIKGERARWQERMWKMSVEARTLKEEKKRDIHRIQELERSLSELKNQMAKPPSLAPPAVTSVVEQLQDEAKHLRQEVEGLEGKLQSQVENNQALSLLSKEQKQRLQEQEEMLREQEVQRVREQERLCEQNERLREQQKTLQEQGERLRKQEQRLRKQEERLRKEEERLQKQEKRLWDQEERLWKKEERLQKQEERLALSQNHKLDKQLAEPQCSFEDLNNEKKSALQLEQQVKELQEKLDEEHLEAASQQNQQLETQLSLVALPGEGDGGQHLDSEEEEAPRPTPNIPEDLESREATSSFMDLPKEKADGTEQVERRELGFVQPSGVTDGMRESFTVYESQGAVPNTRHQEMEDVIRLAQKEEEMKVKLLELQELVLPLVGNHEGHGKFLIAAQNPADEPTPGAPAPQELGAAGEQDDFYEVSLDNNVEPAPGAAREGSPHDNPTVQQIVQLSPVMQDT
inactive: lapatinib -0.105 | pictilisib -0.061 | crizotinib -0.193 | [1] -0.105 | duvelisib 0.121 | gandotinib 0.109 | tozasertib 0.027 | doramapimod -0.381 | bafetinib -0.04 | [2] 0
